Data as given in PubChem BioAssay (Tox21).
Activity calls are given as the source filed them. The call rests on the fitted dose curve.

Assay: G protein-coupled receptor (GPCR) small molecule agonists, calcium flux assay: HEK293 wild type cell line counter screen (AID 1920065)
Conditions: HEK293 WT calcium flux, fluorescence, agonist mode; series mostly up to 57.6 µM
Text: U.S. Tox21 Program National Center for Advancing Translational Sciences [NCATS] Division of Preclinical Innovation [DPI] U.S. Environmental Protection Agency [EPA] National Institutes of Environmental Health Sciences [NIEHS] National Toxicology Program [NTP] U.S. Food and Drug Administration [FDA] Assay overview: The increased intracellular calcium release that occurred upon G protein-coupled receptor (GPCR) activation led to the frequent use of calcium flux assays to detect GPCR activation. For the purpose of studying and screening compounds that may activate GPCR, receptor-overexpressing models were typically generated using Hek293 wild-type (WT) cells. In order to eliminate the compounds that may have induced calcium release for non-specific activation, a counter-assay utilizing calcium flux on Hek293 WT cells was performed. The data were formulated in order to serve as a control for any calcium flux detection utilizing Hek293 cells with either GPCR overexpression or gene modification. The procurement of Hek293 WT cells from ATCC. Fluorescence intensity can be utilized to determine the activation of the compound in a calcium flux assay. As a counter control, this cell line was utilized to screen the Tox21 10K compound library.
Assay Protocol Summary: Hek293 cells were dispensed at 1500cells/4uL/well in 1536-well black wall/clear bottom plates using a multidrop dispenser. After the assay plates were incubated at a 37 C/5% CO2 incubator for 18 hours, 4 uL of Calcium Dye Solution was added to each well. The plates were incubated at 37 C for 1 hour. For agonist mode, 23 nL of compounds dissolved in DMSO, positive control (ATP) or DMSO only was transferred to the assay plate by a pin tool station. The fluorescence intensity in the plates was measured using FDSS 7000EX kinetic plate reader with a filter set of Ex/Em=480/540 for 3 min at 1 sec intervals. Each test compound was measured at 15 concentrations and in triplicates.
On the % scale 0 is the no-effect control and ±100 the full control effect.

SMILES	outcome	activation
CC(CN(C)C)C(C)(O)Cc1ccc(Cl)cc1 (stereo not given)	inactive	–
CCOc1cc(OCC)c(C(=O)CCC(=O)O)cc1OCC	inactive	–
COc1cc(N)c(Cl)cc1C(=O)NC1CCN(CCCOc2ccc(F)cc2)CC1OC (stereo not given)	inactive	–
OCCCc1cccnc1	inactive	–
O=C(NC1CCN(CCc2c[nH]c3ccccc23)CC1)c1ccccc1	inactive	–
[O]=[Mo](=[O])=[O]	–	-0.132% [at 11.8 µM] (inactive)
OC1(c2ccc(Cl)c(C(F)(F)F)c2)CCN(CCCC(c2ccc(F)cc2)c2ccc(F)cc2)CC1	inactive	–
CCC(O)C(C)(C)C (stereo not given)	inactive	–
CN1CCOC(c2ccccc2)c2ccccc2C1 (stereo not given)	inactive	–
O=C1C(CCS(=O)c2ccccc2)C(=O)N(c2ccccc2)N1c1ccccc1 (stereo not given)	inactive	–
C#CCOC(=O)[C@@H](C)Oc1ccc(Oc2ncc(Cl)cc2F)cc1	inactive	–
NCC[C@H](O)C(=O)N[C@@H]1C[C@H](N)[C@@H](O[C@H]2O[C@H](CN)[C@@H](O)[C@H](O)[C@H]2O)[C@H](O)[C@H]1O[C@H]1O[C@H](CO)[C@@H](O)[C@H](N)[C@H]1O	–	0.401% [at 0.217 µM] (inactive)
CC1=NS(=O)(=O)c2cc(Cl)ccc2N1	inactive	–
O=C(Oc1ccccc1C(=O)O)c1ccccc1O	inactive	–
O=CN1CCCCC1	inactive	–
Nc1ccc(S(=O)(=O)NC(=O)c2ccccc2)cc1	inactive	–
CCCCCCOC(=O)CCCCC(=O)OCCCCCC	inactive	–
NCC(=O)O	–	-1.52% [at 11.8 µM] (inactive)
CCCCNS(=O)(=O)c1ccc(C)cc1	inactive	–
Cc1ccc(NC(N)=O)cc1	inactive	–

SMILES	outcome	activation
CCC1CO1 (stereo not given)	inactive	–
CC1OCCC1=O (stereo not given)	inactive	–
Cc1cccc(C)c1C	inactive	–
CCCCCCCCCCCCCCCCCCOS(=O)(=O)O	inactive	–
Cc1cc2c(s1)Nc1ccccc1N=C2N1CCN(C)CC1	inactive	–
COc1cc(O)cc(O)c1	inactive	–
O=C(O)Cc1ccccc1Oc1ccc(Cl)cc1Cl	inactive	–
O=c1[nH]sc2cc(Cl)ccc12	inactive	–
COc1ncnc(NS(=O)(=O)c2ccc(N)cc2)c1OC	inactive	–
Cc1c(Cn2ccnc2)c2ccccc2n1CCC(=O)O	inactive	–
CS(=O)(=O)c1ccc(-c2cn3ccccc3n2)cc1	inactive	–
Cc1cc(C)c(NC(=O)CN(CC(=O)O)CC(=O)O)c(C)c1Br	inactive	–
CCOC(=O)CC#N	inactive	–
CCN(CC)CCNC(=O)c1cc(Br)c(N)cc1OC	inactive	–
CCCCCCCCCCCCCCCC/C=C/C1CC(=O)OC1=O (stereo not given)	inactive	–
O=NN(CCCl)C(=O)NCCCl	inactive	–
CCCCCCCC/C=C\CCCCCCCCN	inactive	–
CN1CCN(c2c(F)cc3c(=O)c(C(=O)O)cn4c3c2SCC4)CC1	inactive	–
CCC=O	inactive	–
[Cl][Pt-2]([Cl])([Cl])[Cl]	inactive	–
